According to PubChem BioAssay (NCI):
This is part of a sample that, as a whole, favours compounds with a hit. Of some 83,000 tested, about 20% had one in any assay.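 Interpretation: 100, growth as untreated; towards 0, rising growth inhibition; 0, no net growth; 0 to -100, cell death. Compounds scoring below 10 were considered active.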 The source made the active and inactive calls.

Key:
Assay in all cases: NCI-60 one-dose screen, 48 h (100 = growth as untreated, 0 = no growth, -100 = all killed)
[1] = system: SR leukemia; conditions: 10 µM unless noted
[2] = system: RPMI-8226 leukemia; conditions: 10 µM unless noted
[3] = system: OVCAR-8 ovarian; conditions: 10 µM unless noted
[4] = system: OVCAR-5 ovarian; conditions: 10 µM unless noted
[5] = system: OVCAR-4 ovarian; conditions: 10 µM unless noted
[6] = system: SK-OV-3 ovarian; conditions: 10 µM unless noted
[7] = system: IGROV1 ovarian; conditions: 10 µM unless noted
[8] = system: OVCAR-3 ovarian; conditions: 10 µM unless noted
[9] = system: HS 578T breast; conditions: 10 µM
[10] = system: NCI/ADR-RES ovarian; conditions: 10 µM unless noted
[11] = system: T-47D breast; conditions: 10 µM unless noted
[12] = system: BT-549 breast; conditions: 10 µM unless noted
[13] = system: MDA-MB-435 melanoma; conditions: 10 µM unless noted
[14] = system: SW-620 colon; conditions: 10 µM unless noted
[15] = system: MCF7 breast; conditions: 10 µM unless noted
[16] = system: HCT-116 colon; conditions: 10 µM unless noted
[17] = system: HCC-2998 colon; conditions: 10 µM
[18] = system: KM12 colon; conditions: 10 µM unless noted

Measured: growth

CCCCCC(=O)OCc1ccc(Cl)c(Cl)c1
inactive: [1] 97.5% | [2] 104% | [3] 103% | [4] 108% | [5] 105% | [6] 107% | [7] 106% | [8] 106% | [9] 103% | [10] 102% | [11] 105% | [12] 109% | [13] 109% | [14] 109% | [15] 93.9% | [16] 101% | [17] 94.8%

COc1ccc(Nc2ncccc2NC(=O)c2cn(Cc3cccc(Oc4ccccc4)c3)nn2)cc1
inactive: [1] 74.2% | [2] 86% | [3] 87.5% | [4] 105% | [5] 78.7% | [6] 103% | [7] 98.8% | [8] 92% | [9] 95.7% | [10] 76.6% | [11] 79.1% | [12] 93.6% | [13] 77.8% | [14] 106% | [15] 89.9% | [16] 92.4% | [17] 115% | [18] 84.8%

CC(N)C(Cc1ccccc1)c1ccc(Cl)cc1 (configuration not stated)
inactive: [1] 67.9% | [2] 94.5% | [3] 96.1% | [4] 80.8% | [5] 85.8% | [6] 72.5% | [7] 94.8% | [8] 102% | [9] 86.2% | [10] 95.7% | [11] 75.5% | [12] 88.4% | [13] 94.1% | [14] 88.9% | [15] 90.3% | [16] 78.8% | [17] 84.5% | [18] 98.9%

CC[n+]1c(/C=C/C=C2\N(C)c3ccccc3C2(C)C)sc2ccccc21
inactive: [3] 12.8% | [4] 27.4% | [5] 19.9% | [7] 32% | [9] 39.8% | [10] 30.4% | [14] 17% | [17] 32.2%
active: [1] -5.33% | [2] -31% | [6] -12.3% | [8] 8.88% | [11] 4.61% | [12] -2.69% | [13] 4.07% | [15] -26.9% | [16] 7.25%

COC(=O)[C@]12CC[C@@H](C)[C@H](C)[C@@H]1C1=CC[C@@H]3[C@@]4(C)C(c5cnco5)=C[C@@](C)(CO)C4=CC[C@@]3(C)[C@]1(C)CC2
inactive: [1] 21.1% | [2] 26.1% | [3] 60.8% | [4] 78.8% | [5] 40.6% | [6] 67.2% | [7] 77.6% | [8] 50.1% | [9] 72.8% | [10] 53.9% | [11] 14.7% | [12] 56.4% | [13] 60.5% | [14] 50.9% | [15] 37.1% | [16] 22.6% | [17] 45.5% | [18] 37.2%

c1cc[n+](Cc2c3ccccc3cc3c2ccc2ccccc23)cc1
inactive: [1] 21.2% | [2] 17.6% | [3] 39.8% | [4] 81.1% | [5] 34.4% | [6] 87.9% | [7] 13.7% | [8] 36% | [9] 13.3% | [10] 99.3% | [11] 30.8% | [12] 10.4% | [13] 51% | [14] 57.4% | [15] 31.9% | [16] 58.1% | [17] 42.8% | [18] 35.9%

NC(=O)N1N=C(c2ccc(Cl)cc2)CC1c1cn(-c2ccccc2)nc1-c1ccc(Cl)cc1 (configuration not stated)
inactive: [1] 67.3% | [2] 70.9% | [3] 36.8% | [4] 94.6% | [5] 14% | [6] 50.9% | [7] 68.8% | [8] 78.1% | [9] 50.8% | [10] 47.8% | [11] 45.6% | [12] 98.9% | [13] 75.2% | [14] 84.8% | [15] 63.7% | [16] 31.9% | [17] 78.6%

Cc1cc(NCC(=O)Nc2ccc(-c3nc4ccccc4s3)cc2)no1
inactive: [1] 69.9% | [2] 98.4% | [3] 96.4% | [4] 119% | [5] 111% | [6] 120% | [7] 88.5% | [8] 99.3% | [9] 101% | [10] 103% | [11] 80.3% | [12] 94.7% | [13] 104% | [14] 113% | [15] 35.9% | [16] 90.7% | [17] 99.2% | [18] 102%

COC(=O)[C@H](C)NC(=O)[C@@H](OC)[C@@H]1Cc2cc3cc(OC4CC(OC5CC(O)C(O)C(C)O5)C(O)C(C)O4)c(C)c(O)c3c(O)c2C(=O)[C@H]1OC1CC(OC2CC(OC3CC(C)(O)C(O)C(C)O3)C(O)C(C)O2)C(O)C(C)O1 (some centres not stated)
inactive: [4] 13.5% | [6] 22.6% | [7] 22.8% | [10] 75.4% | [14] 10.2%
active: [1] 7.81% | [2] -5.91% | [3] 9.19% | [5] 0.165% | [8] 5.02% | [9] -7.37% | [11] 2.98% | [12] -32.5% | [13] -39.3% | [15] 8.55% | [16] 4.37% | [17] -44% | [18] 5.08%

C[N+](C)(CCOC(c1ccccc1)c1ccccc1)CC(=O)OCc1ccccc1
inactive: [1] 115% | [2] 111% | [3] 106% | [4] 103% | [5] 93.5% | [6] 106% | [7] 106% | [8] 103% | [9] 108% | [10] 105% | [11] 120% | [12] 94.8% | [13] 97.9% | [14] 108% | [15] 97% | [16] 105% | [17] 106% | [18] 99.9%

CCc1nc2cc(/C=C/C(=O)NO)c(F)cc2c(=O)n1CCc1ccccc1
active: [1] 8.11% | [3] 6.53% | [6] -4.18% | [8] 5.14% | [10] -11.3% | [11] -0.665% | [16] 5.15%
inactive: [2] 12% | [4] 25.4% | [5] 11% | [7] 26.1% | [9] 54% | [12] 15.7% | [13] 18.2% | [14] 18.4% | [15] 12.3% | [17] 37.3% | [18] 15.5%

CCCCn1c(C)nc2ccc(Nc3nc(N4CCN(C)CC4)nc4nc[nH]c34)cc21
inactive: [1] 84% | [2] 88.2% | [3] 91.8% | [4] 95.6% | [5] 97.8% | [6] 104% | [7] 94.1% | [8] 99.2% | [9] 86.8% | [10] 104% | [11] 80.3% | [12] 97.5% | [13] 94.3% | [14] 91.8% | [15] 83% | [16] 75.8% | [17] 83.6% | [18] 93.6%

Nc1ccc(S(=O)(=O)O)c2cc(S(=O)(=O)O)cc(O)c12
inactive: [1] 105% | [2] 102% | [3] 105% | [4] 102% | [5] 109% | [6] 101% | [7] 107% | [8] 113% | [9] 103% | [10] 105% | [11] 120% | [12] 99% | [13] 110% | [14] 107% | [15] 104% | [16] 93.7% | [17] 117% | [18] 102%

COc1cc(NCCN(CC(C)C)CC(C)C)c2ncc(C)cc2c1
inactive: [1] 76.3% | [2] 62.6% | [3] 68.7% | [4] 111% | [5] 34.6% | [6] 88.8% | [7] 76.5% | [9] 100% | [10] 76.5% | [11] 20.3% | [12] 88.7% | [14] 68.1% | [16] 31.8% | [17] 85.6% | [18] 68.6%
active: [8] 1.71% | [13] -76.4% | [15] 2.66%

Cc1cc2c3c(cccc3c1)C(=O)c1ccccc1-2
inactive: [1] 96.6% | [2] 109% | [3] 107% | [4] 100% | [5] 94.8% | [6] 107% | [7] 90.5% | [8] 90.2% | [9] 99.6% | [10] 77.9% | [11] 92.1% | [12] 95.3% | [13] 103% | [14] 94.7% | [15] 82% | [16] 96.1% | [17] 98.2% | [18] 93.3%

C=C1C(=O)O[C@H]2[C@H]1CC/C(C=Nc1c(N)cc(C(F)(F)F)cc1C(F)(F)F)=C\CC[C@@]1(C)O[C@@H]21
active: [1] 0.897% | [2] -18.7% | [3] 4.81% | [4] -9.13% | [5] -71.6% | [7] -46.3% | [8] -93.8% | [10] -23.1% | [11] -27% | [12] -31.5% | [13] -71.9% | [14] -54.9% | [15] -2.09% | [16] -72.8% | [17] -77.5%
inactive: [6] 48.8% | [9] 16.7% | [18] 14.4%

NC1=Nc2ccccc2N(O)N1
inactive: [1] 105% | [2] 107% | [3] 104% | [4] 92.4% | [5] 99.8% | [6] 90.9% | [7] 105% | [8] 111% | [9] 97.3% | [10] 103% | [11] 87.1% | [12] 95% | [13] 106% | [14] 105% | [15] 94.2% | [16] 93.3% | [17] 91.3%
